Results reported in PubChem BioAssay (NCI).
This is part of a sample that, as a whole, favours compounds with a hit. Of some 79,000 tested, about 15% had one in any assay. Activity calls are given as the source filed them. Rule as the data show it: active = growth inhibition above about 70%; inactive = the rest.

Experiments:
[1] = NCI Yeast Anticancer Drug Screen. Data for the mec2-1 strain (AID 157); details: S. cerevisiae mec2-1 strain, hits give high values
How it was run: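 Test agents were screened against the mec2-1 yeast strain, with defined DNA repair or cell cycle alteration. Growth was scored as inhibition against vehicle-only controls.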

[2] = NCI Yeast Anticancer Drug Screen. Data for the rad14 strain (AID 159);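 also: 0% = growth of vehicle-treated control cultures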; details: S. cerevisiae rad14 strain growth inhibition, hits give high values
How it was run: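 Readout: yeast growth inhibition, referenced to vehicle-only cultures. Strain bears a defined alteration in DNA damage repair.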

[3] = NCI Yeast Anticancer Drug Screen. Data for the sgs1 mgt1 strain (AID 161);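 also: 0% = growth of cultures given vehicle only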; details: S. cerevisiae sgs1 mgt1 strain, hits give high values
How it was run: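 Genetically altered yeast, compound exposure, growth inhibition relative to vehicle.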

[4] = NCI Yeast Anticancer Drug Screen. Data for the CLN2oe strain (AID 163);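 also: 0% = growth of vehicle-only control cultures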; details: S. cerevisiae CLN2oe strain, hits give high values
How it was run: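 Here, growth inhibition in a cell-cycle-altered yeast strain after compound exposure was quantified against vehicle control growth.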

[5] = NCI Yeast Anticancer Drug Screen. Data for the cln2 rad14 strain (AID 165);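 also: 0% = growth equal to vehicle treated cultures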; details: S. cerevisiae cln2 rad14 strain, hits give high values
How it was run: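 Growth of compound-exposed yeast (cln2 rad14 genotype) measured and expressed as inhibition relative to vehicle.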

[6] = NCI Yeast Anticancer Drug Screen. Data for the bub3 strain (AID 167); details: S. cerevisiae bub3 mutant strain, hits give high values
How it was run: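 Part of a panel of yeast mutants defective in DNA damage repair or cell cycle regulation. Each strain is grown with compound, and inhibition is calculated relative to solvent-treated cultures.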

[7] = NCI Yeast Anticancer Drug Screen. Data for the wt2 strain (AID 169);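 also: 0% = growth of vehicle-treated yeast cultures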; details: S. cerevisiae wt2 strain growth inhibition, hits give high values
How it was run: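 Genetically defined yeast strains from a DNA-repair/cell-cycle panel were used. Compound-exposed yeast growth was measured, and the inhibition was calculated relative to vehicle treatment.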

[8] = NCI Yeast Anticancer Drug Screen. Data for the mlh1 strain (AID 171);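 also: 0% = growth of vehicle-treated control cultures of the same strain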; details: S. cerevisiae mlh1 strain growth inhibition, hits give high values
How it was run: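 Here the genetically defined yeast mutant is grown with each compound, and the extent to which its growth falls below that of vehicle-exposed cells is reported.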

[9] = NCI Yeast Anticancer Drug Screen. Data for the sgs1 strain (AID 173);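 also: 0% = growth of vehicle-only control cultures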; details: S. cerevisiae sgs1 mutant, hits give high values
How it was run: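 Relative growth inhibition, referenced to vehicle, was determined in a yeast strain with a defined alteration affecting DNA damage repair or cell cycle control after compound exposure.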

[10] = NCI Yeast Anticancer Drug Screen. Data for the mlh1 rad18 strain (AID 175); details: S. cerevisiae mlh1 rad18 strain growth inhibition, hits give high values
How it was run: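 In this whole-cell yeast screen, a strain with altered DNA damage repair is challenged with compound, and its growth is measured against matched vehicle-treated controls.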

[11] = NCI Yeast Anticancer Drug Screen. Data for the rad18 strain (AID 177); details: S. cerevisiae rad18 mutant growth inhibition, hits give high values
How it was run: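 Screen uses a yeast strain with a defined lesion in DNA damage repair; compound effect is read as loss of growth compared to untreated vehicle cultures.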

[12] = NCI Yeast Anticancer Drug Screen. Data for the wt1 strain (AID 149);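 also: 0% = growth of vehicle-treated wt1 cultures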; details: S. cerevisiae wt1 strain (SPY 50644) growth inhibition, hits give high values
How it was run: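 The wt1 strain was treated with compounds, and growth was compared with vehicle-treated cultures to give inhibition.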

[13] = NCI Yeast Anticancer Drug Screen. Data for the rad50EPP+ strain (AID 151);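 also: 0% = growth of vehicle-treated control cultures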; details: S. cerevisiae rad50 mutant strain, hits give high values
How it was run: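 One strain with a rad50 alteration (rad50EPP+) was compound-treated, its growth then compared to that of vehicle controls.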

[14] = NCI Yeast Anticancer Drug Screen. Data for the rad50 strain (AID 155);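 also: 0% = growth of vehicle-only cultures of the same strain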; details: S. cerevisiae rad50 strain growth inhibition, hits give high values
How it was run: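 Cells are treated with compound, grown, and their growth is then scored against vehicle-only cultures of the same repair-deficient yeast strain.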

[15] = NCI Yeast Anticancer Drug Screen. Data for the rad52 strain (AID 147);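 also: 0% = growth of vehicle-treated control cultures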; details: S. cerevisiae rad52 mutant growth inhibition, hits give high values
How it was run: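 Measured: yeast growth inhibition. System: strain with a defined DNA damage repair alteration. Reference: vehicle-treated control cultures.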

[16] = NCI Yeast Anticancer Drug Screen. Data for the mgt1 strain (AID 153); details: S. cerevisiae mgt1 mutant growth inhibition, hits give high values
How it was run: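 After exposure of the mgt1 yeast mutant to compound, growth was measured and reported as inhibition compared with vehicle controls.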

[17] = at 5.0 µM (retest, dose inferred, filed as 0.5)
[18] = at 50.0 µM (retest, dose inferred, filed as 5.0)

Measured: growth inhibition

Oc1ccc2nc3ccccc3nc2c1
inactive: [2]; at 1.2 µM 1% | [2]; at 3.7 µM 5% | [2]; at 11.0 µM 18% | [2]; at 33.0 µM 31% | [3]; [17] -3% | [3]; [18] 20% | [3]; at 50.0 µM 48.5% | [4]; at 1.2 µM 4% | [4]; at 3.7 µM 2% | [4]; at 11.0 µM 11% | [4]; at 33.0 µM 22% | [4]; at 100.0 µM 67% | [5]; [17] 19% | [5]; [18] 20% | [5]; at 50.0 µM 65.5% | [6]; at 1.2 µM 2% | [6]; at 3.7 µM 5% | [6]; [17] -8% | [6]; at 11.0 µM 29% | [6]; at 33.0 µM 46% | [6]; [18] 61% | [7]; at 1.2 µM -1% | [7]; at 3.7 µM 4% | [7]; at 11.0 µM 13% | [7]; at 33.0 µM 27% | [8]; at 1.2 µM -3% | [8]; at 3.7 µM -2% | [8]; at 11.0 µM 11% | [8]; at 33.0 µM 27% | [9]; at 1.2 µM -2% | [9]; at 3.7 µM 2% | [9]; at 11.0 µM 18% | [9]; at 33.0 µM 29% | [10]; [17] 35% | [11]; at 1.2 µM -3% | [11]; at 3.7 µM 8% | [11]; at 11.0 µM 15% | [11]; at 33.0 µM 54%
active: [1]; at 100.0 µM 95% | [2]; at 100.0 µM 85% | [6]; at 50.0 µM 88% | [6]; at 100.0 µM 82% | [7]; at 100.0 µM 73% | [8]; at 100.0 µM 80% | [9]; at 100.0 µM 84% | [10]; [18] 82% | [10]; at 50.0 µM 86.8% | [11]; at 100.0 µM 91%

Nc1nc(N)c(-c2ccc(Cl)c(Cl)c2)c(CP(Cl)(Cl)(Cl)Br)n1
inactive: [12]; at 1.2 µM 9% | [12]; at 3.7 µM 16% | [12]; at 11.0 µM 45% | [12]; at 33.0 µM 55% | [12]; at 100.0 µM 48% | [13]; at 1.2 µM -2% | [13]; at 3.7 µM 4% | [13]; at 11.0 µM 20% | [13]; at 33.0 µM 33% | [13]; at 100.0 µM 48% | [14]; at 1.2 µM 9% | [14]; at 3.7 µM 46% | [14]; [17] 53% | [14]; at 11.0 µM 69% | [14]; at 50.0 µM 62% | [14]; at 100.0 µM 59% | [1]; at 1.2 µM 4% | [1]; at 3.7 µM 7% | [1]; [17] 39% | [1]; at 11.0 µM 13% | [1]; at 33.0 µM 38% | [1]; at 50.0 µM 42.4% | [1]; at 100.0 µM 27% | [2]; at 1.2 µM 6% | [2]; at 3.7 µM 8% | [2]; at 11.0 µM 27% | [2]; at 33.0 µM 37% | [2]; at 100.0 µM 54% | [3]; [17] 30% | [3]; at 50.0 µM 63.6% | [4]; at 1.2 µM -2% | [4]; at 3.7 µM -6% | [4]; at 11.0 µM -9% | [4]; at 33.0 µM -2% | [4]; at 100.0 µM 10% | [5]; [17] 0% | [5]; [18] 22% | [5]; at 50.0 µM 9.75% | [6]; at 1.2 µM 10% | [6]; at 3.7 µM 23% | [6]; [17] 45% | [6]; at 11.0 µM 42% | [6]; at 33.0 µM 56% | [6]; at 50.0 µM 51.4% | [6]; at 100.0 µM 55% | [7]; at 1.2 µM 7% | [7]; at 3.7 µM 18% | [7]; at 11.0 µM 56% | [8]; at 1.2 µM -8% | [8]; at 3.7 µM -2% | [8]; at 11.0 µM 7% | [8]; at 33.0 µM 48% | [9]; at 1.2 µM -1% | [9]; at 3.7 µM 6% | [9]; at 11.0 µM 49% | [10]; [17] 64% | [10]; at 50.0 µM 58.4% | [11]; at 1.2 µM 13% | [11]; at 3.7 µM 45%
active: [14]; at 33.0 µM 76% | [14]; [18] 80% | [1]; [18] 78% | [3]; [18] 82% | [6]; [18] 78% | [7]; at 33.0 µM 80% | [7]; at 100.0 µM 94% | [8]; at 100.0 µM 88% | [9]; at 33.0 µM 74% | [9]; at 100.0 µM 92% | [10]; [18] 88% | [11]; at 11.0 µM 75% | [11]; at 33.0 µM 79% | [11]; at 100.0 µM 74%

COC(=O)C1=C(C(=O)OC)C2OC1c1cc3ccccc3cc12
inactive: [15]; at 1.2 µM 21% | [15]; at 3.7 µM 33% | [13]; at 1.2 µM 34% | [13]; at 3.7 µM 57% | [16]; at 1.2 µM 27% | [16]; at 3.7 µM 44% | [14]; at 1.2 µM 18% | [14]; at 3.7 µM 37% | [1]; at 1.2 µM 59% | [1]; at 3.7 µM 58% | [1]; [17] 58% | [4]; at 1.2 µM 45% | [4]; at 3.7 µM 50% | [5]; [17] 16% | [6]; [17] 64% | [7]; at 1.2 µM 13% | [7]; at 3.7 µM 29% | [8]; at 1.2 µM 19% | [8]; at 3.7 µM 35% | [9]; at 1.2 µM 24% | [9]; at 3.7 µM 45% | [11]; at 1.2 µM 50% | [11]; at 3.7 µM 60%
active: [15]; at 11.0 µM 79% | [15]; at 33.0 µM 97% | [15]; at 100.0 µM 98% | [13]; at 11.0 µM 79% | [13]; at 33.0 µM 93% | [13]; at 100.0 µM 96% | [16]; at 11.0 µM 93% | [16]; at 33.0 µM 99% | [16]; at 100.0 µM 99% | [14]; [17] 76% | [14]; at 11.0 µM 76% | [14]; at 33.0 µM 97% | [14]; [18] 100% | [14]; at 50.0 µM 99.6% | [14]; at 100.0 µM 98% | [1]; at 11.0 µM 86% | [1]; at 33.0 µM 99% | [1]; [18] 100% | [1]; at 50.0 µM 99.6% | [1]; at 100.0 µM 99% | [3]; [17] 92% | [3]; [18] 100% | [3]; at 50.0 µM 99.7% | [4]; at 11.0 µM 80% | [4]; at 33.0 µM 97% | [4]; at 100.0 µM 99% | [5]; [18] 99% | [5]; at 50.0 µM 99.4% | [6]; at 1.2 µM 75% | [6]; at 3.7 µM 87% | [6]; at 11.0 µM 89% | [6]; at 33.0 µM 99% | [6]; [18] 99% | [6]; at 50.0 µM 99.4% | [6]; at 100.0 µM 99% | [7]; at 11.0 µM 76% | [7]; at 33.0 µM 99% | [7]; at 100.0 µM 99% | [8]; at 11.0 µM 85% | [8]; at 33.0 µM 99% | [8]; at 100.0 µM 99% | [9]; at 11.0 µM 89% | [9]; at 33.0 µM 99% | [9]; at 100.0 µM 99% | [10]; [17] 96% | [10]; [18] 99% | [10]; at 50.0 µM 99.5% | [11]; at 11.0 µM 92% | [11]; at 33.0 µM 98% | [11]; at 100.0 µM 99%
